{"source": "ChEMBL document CHEMBL3988442", "about": "“University of Dundee, Small-Polar-MMV Screening Library” (2021)", "note": "The campaign covered roughly 48,000 compounds. About 13,000 (27%) showed an effect of 50% or more. This is one part of the list.", "data": [{"system": "Wolbachia pipientis", "assay": "Anti-Wolbachia Cell-Based Screen", "format": "functional", "set-up": "scale not given: in the data most compounds retested in dose-response had high values", "conditions": "5 µM", "units": {"Percent Effect": "%"}, "values": [{"smiles": "C[C@@H]1CN(C(=O)CCc2cnn(C)c2)C[C@@]1(O)C1CCC1", "Percent Effect": -2.131}, {"smiles": "Cc1ccc(-c2nc(CN3CCN(S(=O)(=O)N(C)C)CC3)cs2)o1", "Percent Effect": 2.093}, {"smiles": "CCS(=O)(=O)N(C)C1CCN(c2cccc(F)c2C(C)=O)CC1", "Percent Effect": 1.671}, {"smiles": "COCCn1c2c(ccc1=O)CC(NC(=O)c1cscn1)CC2", "note": "(centres undefined)", "Percent Effect": -30.94}, {"smiles": "COc1cc(N2CC[C@@H]3O[C@@H](C(=O)NCCN(C)C)C[C@@H]32)ncn1", "Percent Effect": 104.9}, {"smiles": "O=C(NC1CCc2c(ccc(=O)n2CC2CC2)C1)c1ccsc1", "note": "(centres undefined)", "Percent Effect": 1.111}, {"smiles": "CC(C)NC(=O)N1CCCn2cnc(CN3CCCC3=O)c2C1", "Percent Effect": 81.15}, {"smiles": "Clc1ccc(CN2CCOC[C@H](Oc3cccnc3)C2)cc1", "Percent Effect": -8.51}, {"smiles": "O=C(c1ccsc1)N1C[C@H](N2CCOCC2)[C@@H]2OCCC[C@@H]21", "Percent Effect": 0.7214}, {"smiles": "Cc1cnn(CC2CCN(CC(O)CN3CCC(C)CC3)CC2)c1", "note": "(centres undefined)", "Percent Effect": 0.7757}, {"smiles": "O=C1CC[C@H]2CN(Cc3cccnc3)CC[C@H]2N1CCc1c[nH]cn1", "Percent Effect": -39.87}, {"smiles": "Cc1nc(CN2CCCCC2Cn2cncn2)nc2ccccc12", "note": "(centres undefined)", "Percent Effect": 1.919}, {"smiles": "CC1=Nc2c(c(=O)[nH]n2C(C)C)C(c2ccc(F)c(F)c2)S1", "note": "(centres undefined)", "Percent Effect": 0.5897}, {"smiles": "CN(C)c1cccc(C(=O)N2CCCc3cc(OC(F)(F)F)ccc32)c1", "Percent Effect": 5.74}, {"smiles": "O=S(=O)(c1ccc(C(F)(F)F)cc1)N1CCC(OCc2ccccn2)C1", "note": "(centres undefined)", "Percent Effect": -13.15}, {"smiles": "C[C@@H]1CN(CCC(=O)N(C)Cc2ccccc2)C[C@@]1(O)C1CCC1", "Percent Effect": -9.793}, {"smiles": "Clc1ccccc1-c1nnc(CN2CCCC2Cn2cncn2)o1", "note": "(centres undefined)", "Percent Effect": 104.1}, {"smiles": "CC(C)S(=O)(=O)N1CCCC(c2nccn2Cc2cccnc2)C1", "note": "(centres undefined)", "Percent Effect": -1.301}, {"smiles": "CNC(=O)C1CN(C(=O)COc2ccccc2)Cc2cn(C)nc21", "note": "(centres undefined)", "Percent Effect": 122.8}, {"smiles": "CCNC(=O)N1CCC2(C1)c1ccccc1S(=O)(=O)N2CCOC", "note": "(centres undefined)", "Percent Effect": 101.2}, {"smiles": "Cc1ccc(CCCC(=O)N2CCC(=O)Nc3cccnc32)s1", "Percent Effect": 9.523}, {"smiles": "CCC(OC)C(=O)N1CCc2nc(NC)nc(C(=O)N3CCCC3)c2C1", "note": "(centres undefined)", "Percent Effect": 0.1298}, {"smiles": "CC(=O)NC[C@@H]1C=C(C)[C@H](CC(=O)NCCN(C)C)C[C@H]1C(C)C", "Percent Effect": 6.725}, {"smiles": "Cc1nccc(-c2ccccc2)c1C(=O)N1CCC2(CN(C)C(=O)O2)C1", "note": "(centres undefined)", "Percent Effect": -8.281}, {"smiles": "CN(C)C(=O)N1CCn2nc(CNC(=O)CCc3ccccn3)cc2C1", "Percent Effect": 5.444}, {"smiles": "Cc1cc(CN2CCN(CC3CC3)[C@@H]3CS(=O)(=O)C[C@@H]32)cc(C)c1O", "Percent Effect": 22.76}, {"smiles": "CC(C)NC(=O)c1nnn(-c2cccc(C(F)(F)F)c2)c1N", "Percent Effect": 5.987}, {"smiles": "COc1ncccc1C(=O)NCC1Cc2ccccc2O1", "note": "(centres undefined)", "Percent Effect": 13.43}, {"smiles": "O=C(NCC(O)Cc1ccccc1)c1ccc2[nH]c(=O)[nH]c2c1", "note": "(centres undefined)", "Percent Effect": 124}, {"smiles": "CSc1cc2c(cc1NC(=O)NCC(C)(C)C(N)=O)OCCO2", "Percent Effect": -12.99}, {"smiles": "CCc1noc(C)c1C(=O)N1CCN(c2nc(C)cc(OC)n2)CC1", "Percent Effect": -4.975}, {"smiles": "c1ccc(-c2nc3c(c(NCCn4ccnn4)n2)CCNCC3)nc1", "Percent Effect": -1.189}, {"smiles": "Cc1n[nH]c(C)c1CCC(=O)N(C)Cc1cn[nH]c1-c1ccc(F)cc1", "Percent Effect": 62.4}, {"smiles": "CCC(C)(CC(=O)OC)NCc1noc(C)n1", "note": "(centres undefined)", "Percent Effect": -21.8}, {"smiles": "CCSCCNC(=O)c1cnc(-c2ccccc2)nc1O", "Percent Effect": -4.027}, {"smiles": "O=C(CC(F)(F)F)N1CCC2(CCCN(c3nncs3)C2)C1", "note": "(centres undefined)", "Percent Effect": -11.31}, {"smiles": "COC[C@@]12CC[C@@H](N3CCOCC3)C[C@H]1CCN(c1ncccc1Cl)C2", "Percent Effect": 19.13}, {"smiles": "Cc1cnc(CNC(=O)c2cc3c(s2)CCN3S(C)(=O)=O)cn1", "Percent Effect": -3.088}, {"smiles": "CCN1CC[C@@]2(C(=O)N(C)C)CCN(C(=O)NC(C)C)CC[C@@H]12", "Percent Effect": -5.445}, {"smiles": "Cc1cc(C)n(CCCN(CCN2CCOCC2)Cc2ccco2)n1", "Percent Effect": 110.7}, {"smiles": "Cc1cnc(NC(=O)N2CCOCC2)s1", "Percent Effect": -16.98}, {"smiles": "O=C(CCC(=O)N1CCOCC1c1ccccc1)c1cccs1", "note": "(centres undefined)", "Percent Effect": -0.4955}, {"smiles": "O=C(Cn1cccn1)N1CCc2[nH]nc(-c3ccc4c(c3)OCO4)c2C1", "Percent Effect": 1.932}, {"smiles": "O=C(Cc1cccc(F)c1F)NC1COc2ccccc2C1=O", "note": "(centres undefined)", "Percent Effect": 2.844}, {"smiles": "Cc1nc(C2CCCN2CCCNS(C)(=O)=O)no1", "note": "(centres undefined)", "Percent Effect": 5.107}, {"smiles": "COCCOCCC(=O)Nc1c(-c2ccc(F)cc2)ncn1C", "Percent Effect": -3.986}, {"smiles": "Cc1nc(CNC(=O)NC2CCN(c3ncccc3Cl)C2)oc1C", "note": "(centres undefined)", "Percent Effect": -13.94}, {"smiles": "O=C(O)C(F)(F)F.O=C(c1ccco1)N1CCO[C@@H]2CN(Cc3nccs3)CC[C@@H]2C1", "Percent Effect": 104}, {"smiles": "CCn1ccnc1CN1CCN(C(C)C(=O)N2CCC(C)CC2)CC1", "note": "(centres undefined)", "Percent Effect": 15.17}, {"smiles": "CC(=O)N1CCCC1c1nnn2cc(Nc3ccccc3)ccc12.O=C(O)C(F)(F)F", "note": "(centres undefined)", "Percent Effect": -10.64}, {"smiles": "CCOC(=O)c1coc(N2CCN(Cc3cccc(OC)c3)C(=O)C2)n1", "Percent Effect": -20.43}, {"smiles": "CCc1nccn1C1CCCN(C(=O)c2cc[nH]n2)C1", "note": "(centres undefined)", "Percent Effect": 5.506}, {"smiles": "COCCNc1ncc(-c2cc(C)no2)c(-c2ccco2)n1", "Percent Effect": 96.17}, {"smiles": "Cc1ccc(NCc2ccc(C#N)cc2)cc1-n1cnnn1", "Percent Effect": 10.93}, {"smiles": "Cc1ccc(C(=O)NCCn2nc(-n3cncn3)ccc2=O)c(C)c1", "Percent Effect": 115.4}, {"smiles": "Cn1ncc(N2CCOCC2)c(Cl)c1=O", "Percent Effect": 6.365}, {"smiles": "COCC(=O)N1CCCC2(COCCN(CCN(C)C)C2)C1.O=C(O)C(F)(F)F.O=C(O)C(F)(F)F", "note": "(centres undefined)", "Percent Effect": -43.45}, {"smiles": "c1cc2c(cc1CN1CCN(Cc3noc(C4CC4)n3)CC1)OCO2", "Percent Effect": 111.2}, {"smiles": "O=S(=O)(N1CCOCC1)N1CCCC(c2ccccn2)C1", "note": "(centres undefined)", "Percent Effect": 113}, {"smiles": "O=C(CC1CN(Cc2ccccc2)CCO1)Nc1ccccc1F", "note": "(centres undefined)", "Percent Effect": -6.692}, {"smiles": "Cc1cc2n(n1)CC(CNCc1ccc(OCC3CC3)nc1)CN2", "note": "(centres undefined)", "Percent Effect": 93.19}, {"smiles": "CC(C)c1n[nH]c(C(=O)Nc2ccncc2)c1Br", "Percent Effect": -16.38}, {"smiles": "COCCN1CCOCC12CCN(C(=O)Cc1cccs1)CC2.O=C(O)C(F)(F)F", "Percent Effect": 7.053}, {"smiles": "CC(=O)Nc1ncc(S(=O)(=O)N2CCCC(C)C2)s1", "note": "(centres undefined)", "Percent Effect": -1.419}]}]}
